GRK2 aptamer HTS: human GRK2 inhibition via aptamer displacement | P25098 | bead flow cytometry, FAM-aptamer displacement from GRK2 | inhibition of aptamer binding, % at 10 µM | 0.59% of 330,000 active | AID 488847;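 active = inhibition of aptamer binding above 40%, roughly 3 SD of noise, on plates passing a quality check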;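 note: median bead fluorescence of bound FAM aptamer so fluorescent compounds give negative values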
Target sequence (P25098 whole entry, looked up): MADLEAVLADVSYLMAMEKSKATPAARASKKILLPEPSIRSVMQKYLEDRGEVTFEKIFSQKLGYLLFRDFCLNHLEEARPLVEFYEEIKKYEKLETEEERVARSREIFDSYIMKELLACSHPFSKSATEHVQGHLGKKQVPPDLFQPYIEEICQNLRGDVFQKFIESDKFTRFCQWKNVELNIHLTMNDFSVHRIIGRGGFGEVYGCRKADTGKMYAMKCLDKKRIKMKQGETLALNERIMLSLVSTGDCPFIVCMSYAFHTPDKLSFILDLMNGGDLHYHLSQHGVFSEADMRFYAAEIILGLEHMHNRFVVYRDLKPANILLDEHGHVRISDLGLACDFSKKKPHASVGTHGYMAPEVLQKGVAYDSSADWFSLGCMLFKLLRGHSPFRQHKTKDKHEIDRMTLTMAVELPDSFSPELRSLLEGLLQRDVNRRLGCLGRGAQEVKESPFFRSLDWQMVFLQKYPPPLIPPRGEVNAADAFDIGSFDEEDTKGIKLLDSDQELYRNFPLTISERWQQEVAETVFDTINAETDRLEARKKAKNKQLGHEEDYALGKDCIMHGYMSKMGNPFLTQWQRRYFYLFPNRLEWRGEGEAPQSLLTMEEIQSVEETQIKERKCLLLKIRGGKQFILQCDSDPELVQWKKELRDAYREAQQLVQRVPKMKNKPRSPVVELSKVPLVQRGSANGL
MEKK3 PB1 HTS: modulators (inhibitors or enhancers) of MEK5 binding to human MEKK3 PB1 domain; binding response (% of control), % at 10 µM; bead-based flow cytometry, Alexa488-MEK5 binding to MEKK3; actives lie on both sides; 0 = blocked by unlabeled MEK5, 100 = vehicle; 1.4% of 290,000 active; Q99759; AID 1529;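 active = binding response more than 3 SD above or below the average of its plate-row segment, actives on both sides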;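 note: Alexa488 bead fluorescence after subtracting the streptavidin-only scavenger bead signal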
MEKK2wt PB1 HTS: raises or lowers MEK5 binding to wildtype human MEKK2 PB1 domain; Q9Y2U5; bead flow cytometry, Alexa488-MEK5 binding to MEKK2 WT; actives lie on both sides; binding response (% of control), % at 10 µM; 1.1% of 290,000 active; AID 1531; in the data active = binding response below about 67% or above about 130%
MEKK2mut PB1 HTS: signal of MEK5 binding to mutant human MEKK2 PB1 domain. 0.35% of 290,000 active. AID 1530. bead flow cytometry, Alexa488-MEK5 binding to MEKK2 mutant. percent response, % at 10 µM; in the data active = percent response above about 24%, passing the limit was not always enough
GRK2 CP1: human GRK2 inhibition confirmation, cherry pick 1; bead-bound GRK2, FAM-aptamer displacement, flow cytometry; shares compounds with GRK2 aptamer HTS; aptamer displacement, % at 10 µM; 4% of 2,000 active;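 active = aptamer displacement above 40%, near three times the noise of non-fluorescent compounds, on plates passing quality checks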;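 note: negative values mostly reflect intrinsic compound fluorescence rather than true enhancement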
Aptamer quench 1: fluorescent aptamer quenching in GRK2 counter-screen dose response. Fluorescent RNA aptamer beads, flow cytometry; hits give high values. shares compounds with GRK2 aptamer HTS. 110 tested, under 10 active. fluorescence change (kMESF span), kMESF (no concentration beside the values);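 active = compounds whose bead fluorescence drops by more than 37 kMESF across the dose range, marking them as dye quenchers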
Aptamer quench SP: counter-screen for GRK2 aptamer inhibitors: fluorescent aptamer quenchers | fluorescence response (% of DMSO), % at 10 µM | 2,000 tested, under 10 active | AID 504580 | Carboxyfluorescein RNA aptamer on beads, flow cytometry quenching; hits give low values | shares compounds with GRK2 aptamer HTS;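 active = compounds that quench the bead-bound fluorescent RNA probe, cutting fluorescence to under half of the solvent control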;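 note: counterscreen run without GRK2 so only probe quenching by compound is measured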
GRK2 CP2: confirmation of human GRK2 inhibitors binding RNA aptamer site. bead-bound GRK2, FAM-aptamer displacement, flow cytometry. shares compounds with GRK2 aptamer HTS. 360 tested, under 10 active. inhibition of aptamer binding, % at 10 µM;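 active = inhibition of aptamer binding above 40%, about triple the noise seen with nonglowing compounds, on plates passing quality control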;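 note: negative values mostly come from compounds that fluoresce themselves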
Aptamer quench 2: counter-screen for GRK2 aptamer inhibitors: fluorescent aptamer quenchers. shares compounds with GRK2 aptamer HTS. Streptavidin beads, FAM-RNA aptamer fluorescence quenching, flow cytometry. change in fluorescence (kMESF span), kMESF (test concentration not listed). 25 tested, under 10 active. AID 504819;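 active = compounds quenching the bead-bound labeled aptamer, with fluorescence dropping by more than 37 kMESF over the dose range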
FAM quench CP2: quenches fluorescent RNA aptamer, GRK2 hit artifact; shares compounds with GRK2 aptamer HTS; carboxyfluorescein RNA aptamer beads, flow cytometry quenching; hits give low values; fluorescence response vs DMSO, % at 10 µM; 360 tested, under 10 active; AID 588494;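 active = response vs DMSO under 50%, meaning signal dropped by over half, treated as fluorescence quencher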;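 note: labelled aptamer on streptavidin beads without GRK2 as a quench counter-screen; 100% = bead fluorescence of DMSO wells and lower means quenching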
FAM quench PS1: counter-screen for GRK2 aptamer binding inhibitors: aptamer fluorescence quenching; shares compounds with GRK2 aptamer HTS; Bead-bound FAM RNA aptamer fluorescence quenching, flow cytometry; hits give low values; fluorescence ratio to DMSO, % at 11.1 µM; 35 tested, under 10 active;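 active = compounds that dim the fluorescent label, raw bead signal shifting by over 33 units between lowest and highest dose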
Starred values were filed as active, the others as inactive; x = no result given. Hits are enriched below; roughly 2.5% of the tested compounds scored in any of these assays.

SMILES	GRK2 aptamer HTS	MEKK3 PB1 HTS	MEKK2wt PB1 HTS	MEKK2mut PB1 HTS	GRK2 CP1	Aptamer quench SP	others
Cc1ccc(C(=O)Nc2cccc(C(F)(F)F)c2)cc1NC(=O)c1cnnc2ccccc12	0	84	102	0	x	x
COCCN(C(=O)c1cc2c(s1)CCC2)c1c(N)n(CC(C)C)c(=O)[nH]c1=O	43*	x	x	x	17	99
CCC(C)C(NC(=O)c1ccccc1NC(=O)c1ccccc1)C(=O)O (stereo not drawn)	9	96	95	-12	x	x
O=c1cc2c(n[nH]1)CCCC2	2	108	113	4	x	x
O=C(c1ccccc1F)N1CCN(c2ccccc2F)CC1	0	99	95	-2	x	x
COc1ccccc1-n1c(SCC(=O)N2CCc3ccccc32)nc2c(c1=O)SCC2	4	109	106	5	x	x
COc1ccc(S(=O)(=O)N(C)C(C)CCc2ccco2)cc1 (stereo not drawn)	0	110	103	5	x	x
COc1ccc(-c2csc3nc(-c4ccc(C)cc4)oc(=O)c23)cc1OC	79*	79	100	-1	x	x	GRK2 CP2=65*;Aptamer quench 2=3.3;FAM quench CP2=101
CC(=O)Oc1ccc2ccccc2c1C(NC(=O)C(C)C)c1cccc([N+](=O)[O-])c1 (stereo not drawn)	0	99	96	-4	x	x
O=C(NC1CCCCC1)c1c2c(nc3ccccc13)CCC2	2	118	104	0	x	x	GRK2 CP2=-1;FAM quench CP2=100
COc1cccc(NC2c3ccccc3C(=O)N2Cc2ccccc2Cl)c1 (stereo not drawn)	0	95	92	-4	x	x
Cc1nnc(SCC(=O)Nc2ccc(S(N)(=O)=O)cc2)n(N)c1=O	30	x	x	x	-6	100
CCc1nnc(NS(=O)(=O)c2ccc(NC(=O)c3cc4ccccc4oc3=O)cc2)s1	5	103	104	18	x	x
NS(=O)(=O)c1ccc(CCNC(=O)c2ccccc2-c2ccccc2)cc1	82*	102	105	3	-5	100
O=C1OCCN1C(=O)[C@H]1[C@H](c2ccc([N+](=O)[O-])cc2)C(c2ccccc2)=NN1c1ccc(Br)cc1	0	x	x	x	x	x
Cc1cc(NC(=O)CN2C(=O)[C@@H]3[C@H](C2=O)[C@@H]2C[C@H]3C(Br)C2Br)no1 (stereo partly drawn)	0	97	103	-2	x	x
O=C(NC(=S)Nc1ccc2oc(-c3ccncc3)nc2c1)c1ccccc1F	40	78	79	-7	-14	100
CCN(CCNC(=O)C1CCN(c2nnc(-n3cccc3)s2)CC1)c1ccccc1	2	98	99	-1	1	97
CC(=O)Nc1sc(N/N=C\c2ccc(O)cc2)nc1-c1cccs1	81*	105	98	3	1	106
Cc1ccc(C)c(NC(=O)CN(C)C(=O)c2ccc(Cl)nc2)c1	2	101	97	-6	x	x
Cc1ccc(CC2(O)CC(C)N(C)CC2C)c(C)c1 (stereo not drawn)	56*	96	103	-4	-1	104
Cc1ccc(CNC(=O)CN2CCN(c3ccc(F)cc3)CC2)cc1	43*	95	103	2	2	97
Cc1ccc(NC(=O)c2ccc(OC(=O)C(C)Oc3ccc(Cl)cc3C)cc2)cc1 (stereo not drawn)	0	123	104	0	x	x
Cc1ccc2oc(=O)c3cnn(CC(=O)NCCc4ccsc4)c3c2c1	61*	110	111	7	5	102
Cc1csc(CNc2ncnc3ccc(-c4ccoc4)cc23)c1	49*	x	x	x	-2	100
SMILES	GRK2 aptamer HTS	MEKK3 PB1 HTS	MEKK2wt PB1 HTS	MEKK2mut PB1 HTS	GRK2 CP1	Aptamer quench SP	others
CC1(C)CC(=O)C2=C(C1)N(c1ccccc1)C(N)=C(C#N)C2c1ccccc1 (stereo not drawn)	0	117	109	3	x	x
CC(O)c1cccc(NC(=O)C2CCCCC2)c1 (stereo not drawn)	53*	98	93	-6	0	102
CC(=O)n1c(=O)c2ccccc2c(=O)n1-c1ccccc1	23	105	104	3	-29	213
COC(=O)c1noc(C)c1-c1ccnn1C(=O)c1ccc(C)cc1	97*	85	83	-28	0	46*
Cc1ccc2[nH]c(CNC(=O)C3CCCCC3)cc2c1	60*	98	93	-1	6	101
COc1cc2nc(=S)n(CCCN3CCOCC3)c(N)c2cc1OC	x	105	106	1	x	x
O=C(Cn1cc(/C=N/NC(=O)c2ccccc2Br)c2ccccc21)Nc1ccc(F)cc1	2	101	99	-2	x	x
Cc1cccc(NC(=O)CCS(=O)(=O)c2ccc(Cl)cc2)c1	3	102	100	5	x	x	GRK2 CP2=0;FAM quench CP2=100
Cc1ccc(-c2noc(CSc3nnc(-c4ccncc4)n3-c3ccc(C)cc3)n2)cc1	99*	101	100	0	-1	95
O=C(O)CCn1cc(-c2ccc(F)cc2)nc1-c1ccncc1	40	x	x	x	1	98
COc1cccc(NS(=O)(=O)c2c(C)n(C)c(=O)n(C)c2=O)c1	84*	98	105	4	17	97
Cc1[nH]c2ccccc2c1NC(=O)CN1CCN(c2cccc(C(F)(F)F)c2)CC1	74*	108	111	8	-4	98
O=C(N=Nc1c(O)[nH]c2ccc(Cl)cc12)c1cc(-c2cccs2)nc2ccccc12	0	91	89	-2	-7	96
Cc1cc2c(c(=O)n1C1CC1)C(c1cccc(Cl)c1)C(C#N)=C(N)O2 (stereo not drawn)	93*	94	92	-5	3	100
CCOc1ccc2nc(NC3=NC(c4ccc(OC)cc4)CC(=O)N3)nc(C)c2c1 (stereo not drawn)	38	83	83	-8	-25	107
NC(CCCCCP(=O)(c1ccccc1)c1ccccc1)C(=O)O (stereo not drawn)	87*	107	104	6	-5	96
Cc1ccc(NC(=O)CCS(=O)(=O)c2ccc(Br)cc2)nc1	0	99	100	-2	1	96
Cc1ccccc1NC(=O)CCS(=O)(=O)c1ccc(Br)cc1	41*	102	104	-2	18	102	Aptamer quench 2=-6.9;FAM quench PS1=97
O=C(NP(=O)(N1CCCC1)N1CCCC1)C1=C(N2CCOCC2)/C(=C/c2cccc([N+](=O)[O-])c2)CC1	2	104	100	0	x	x

From PubChem
